Laboratory results reported in PubChem BioAssay (NCI).
This is part of a sample that, as a whole, favours compounds with a hit. Of some 79,000 tested, about 15% had one in any assay. Calls of active or inactive are those of the source. Rule as the data show it: active = growth inhibition above about 70%; inactive = the rest.

Test: NCI Yeast Anticancer Drug Screen. Data for the bub3 strain (AID 167)
Conditions: S. cerevisiae bub3 mutant strain, at 50.0 µM, active compounds read high
How it was run: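 Growth of a checkpoint-deficient yeast mutant is measured after compound exposure. Values represent inhibition relative to vehicle.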

SMILES	growth inhibition
Cc1cccc(OC(=O)Oc2cccc(C)c2)c1	20.6% (inactive)
CC(=O)O[C@]12CCCCCCC1C1(O)C(O)CCC[C@H]12 (stereo not given in full)	-22.2% (inactive)
COC(=O)C1C(COS(C)(=O)=O)ON2CCC(OC)(OC)C12 (stereo not given)	7.3% (inactive)
COc1ccc(/C=C2\C=Cc3ccccc32)cc1OC	10.7% (inactive)
C[C@@H]1CN(c2ccccc2)C[C@H](C)OS(=O)O1 (stereo not given in full)	-6.95% (inactive)
CN(C)C(=O)Nc1cccc(OC(=O)NCCCl)c1	41% (inactive)
O=COC1CCCCCC1	-5.9% (inactive)
O=C(NC1(C(=O)O)CCCC1)C(F)(F)F	2.45% (inactive)
Cc1cc(Cl)cc(Cl)c1OCC(=O)Nc1ccc(Cl)cc1	21.9% (inactive)
CC(=O)N(C)Cc1c(O)ccc2ccccc12	-2.25% (inactive)
CC1=CC(=O)C(=O)c2ccccc21	-4.4% (inactive)
CCOC(=O)/C=C/c1ccc(F)cc1	20.8% (inactive)
Cc1c(O)c(=O)ccn1C1OC(CO)C(O)C1O (stereo not given)	15.8% (inactive)
COc1ccc(NNc2ccc(OC)cc2)cc1	-5.1% (inactive)
O=C(/C=C/C(=O)NCc1ccccc1)NCc1ccccc1	4.7% (inactive)
COc1ccc(C(=O)C(C)(c2nc3n(c2O)C(=N)N=N3)c2nc3n(c2O)C(=N)N=N3)cc1 (stereo not given)	5.8% (inactive)
O=C1c2ccccc2C(=O)N1CC(F)(F)F	5.6% (inactive)
O=C(c1cccc([N+](=O)[O-])c1)N1CCCCC1	4.1% (inactive)
O=C1C(Cl)=C(NC(CO)(CO)CO)C(=O)c2ccccc21	8.45% (inactive)
CCNC(=O)c1ccc(Cl)cc1	-6.15% (inactive)

SMILES	growth inhibition
CC(=O)c1cccc(NC(=O)Nc2ccc(Nc3ccccc3)cc2)c1	21.8% (inactive)
CC(=O)OC1CCC2(C)C(=CCC3C2CCC2(C)C(/C(C)=N/NC(N)=O)CCC32)C1 (stereo not given)	-0.6% (inactive)
O=c1oc2ccccc2cc1S(=O)(=O)c1ccccc1	-0.95% (inactive)
COc1cccc(OC)c1/C=C1\N=C(c2ccccc2)OC1=O	5.55% (inactive)
CC1C(=O)C(O)CC2C1(C)CCC1C2(C)CCC2(C)C3CC(C)(C)CCC3(C)CCC12C (stereo not given)	5.45% (inactive)
Clc1ccccc1SSc1ccccc1Cl	28.1% (inactive)
O=C(Nc1ccccc1-c1n[nH]c(=S)[nH]c1=O)C(F)(F)F	-65.8% (inactive)
OCCCN1CCCCC1	-1% (inactive)
COc1cc(/C=C(\C#N)C(N)=O)cc(Br)c1O	7.45% (inactive)
CCCCNC(=O)Oc1cccc2ccccc12	29.8% (inactive)
COC(=O)N/N=C(\C)C(CN1CCCCC1)C(C1=C(O)c2ccccc2OC1)c1ccccc1 (stereo not given)	4.9% (inactive)
CC(=O)OC1COC(n2c(=S)n(-c3ccccc3)c(=O)c3cc(Br)ccc32)C(OC(C)=O)C1OC(C)=O (stereo not given)	-3.85% (inactive)
CCCCS(=O)(=O)CCC(N)P(=O)(O)O (stereo not given)	-6.15% (inactive)
COc1ccc(C=O)c(C)c1	-15.8% (inactive)
O=C(CCN1C(=O)c2ccccc2C1=O)NCS(=O)(=O)O	16.2% (inactive)
Nc1ccc(S(=O)(=O)Nc2nc(CN3CCCCC3)cs2)cc1	-1.4% (inactive)
CC(=O)OCC1OC(n2cc(F)c(=O)[nH]c2=O)C(NC(=O)N(CCCl)N=O)C(OC(C)=O)C1OC(C)=O (stereo not given)	0.9% (inactive)
CN(C)NC(=O)Nc1ccc2ccccc2c1	-24.2% (inactive)
CCC(=O)Oc1ccc(Cl)cc1C	1.75% (inactive)
CC1(C)CC(=O)OC/C=C\CC(Cc2ccccc2)C(=O)C1 (stereo not given)	12.2% (inactive)
